The record followed here is PubChem BioAssay.

One may read the inhibition as the change of the read-out against control, counted positive when it falls.

Calls of active or inactive are those of the source. Unless noted, no stated cut-off is given here; in the data, active means inhibition above about 42%; inactive means the rest.

Test system in the first assay: not listed separately
The assay can be described thus: StAR promoter reporter inhibitors, counter-screen for LRH-1 inverse agonist project, cell-based, luminescence, high throughput (AID 651611; in the data active means inhibition above about 28%). Particulars: StAR promoter luciferase reporter counterscreen, at 3.6 µM, active compounds read high.
On to `Cc1ccc(Sc2ccc(NC(=O)CCl)cc2)cc1C`, for which the inhibition is 0.02% (inactive).

With `O=C(c1ccccc1Br)N1CCN(c2ccc([N+](=O)[O-])c(N3CCOCC3)c2)CC1`, the inhibition was 8.23% (inactive).

With `CCc1cc(=O)oc2cc3occ(-c4ccc(OC)c(F)c4)c3cc12`, the inhibition was 26.4% (inactive).

As to `O=C(C(Cl)c1ccccc1)N1CCOCC1` (stereo not given), the inhibition is 5.9% (inactive).

Consider `Cc1ccc(NC(=O)CSc2nnc(CCCCCNC(=O)OC(C)(C)C)o2)c(C)c1`, for which the inhibition is 12.2% (inactive).

Turning to `O=C(Nc1ccc(N2CCN(C(=O)c3ccco3)CC2)cc1)c1ccc2c(c1)OCO2`, the inhibition was 23.4% (inactive).

In the case of `Cc1ccc(C(=O)N/N=C\c2ccc([N+](=O)[O-])o2)cn1`, the inhibition was 24.3% (inactive).

For the molecule `C=CC[n+]1c(-c2ccc(Cl)cc2Cl)csc1Nc1c(C)n(C)n(-c2ccccc2)c1=O`, the inhibition is 10.3% (inactive).

In the case of `Cc1cc(NCCCCCCCNc2cc(C)nc3cc([N+](=O)[O-])ccc23)c2ccc([N+](=O)[O-])cc2n1`, the inhibition was -0.67% (inactive).

Turning to `C#Cc1cc(N2CCN(C(=O)c3ccoc3)CC2)n2nc(-c3cccc(Cl)c3)cc2n1`, the inhibition was 49% (active).

On to `CC(=O)N1CCN(c2cc(N3CCCC3)c(F)cc2[N+](=O)[O-])CC1`, for which the inhibition is 2.68% (inactive).

On to `COc1ccc(C2=CC(=O)CC(C)(C)C2)cc1OC`, for which the inhibition was -7.16% (inactive).

As for `Cc1ccc(NNC(N)=S)cc1Cl`, the inhibition is 11.6% (inactive).

For the molecule `O=C(N/N=C/c1c[nH]c2ccccc12)c1[nH]c2ccc(Br)cc2c1-c1ccccc1`, the inhibition was 52.3% (active).

On to `CSCc1c(C(=O)Nc2ccccc2N2CCOCC2)oc2ccccc12`, for which the inhibition is 7.6% (inactive).

On to `O=C(NCCCc1ccccc1)c1cc([N+](=O)[O-])ccc1Cl`, for which the inhibition was 23.3% (inactive).

With `CCNc1nc(-c2sc(NC(=O)C(C)(C)C)nc2C)c(-n2cc(-c3ccccc3)nn2)s1`, the inhibition is 60.9% (active).

For `COc1cc2c(OC(C)=O)c3c(c(-c4ccc5c(c4)OCO5)c2cc1OC)C(=O)OC3`, the inhibition was 55.8% (active).

On to `CC1(C)CC2CC(C)(CN2S(=O)(=O)c2ccc(C(=O)Nc3cccc(S(=O)(=O)N4CCOCC4)c3)cc2)C1` (stereo not given), for which the inhibition is 13% (inactive).

For the molecule `CCOCC(=O)Nc1ccc([N+](=O)[O-])cc1C`, the inhibition is 9% (inactive).

Turning to `CNC(=O)c1cccc(NC(=O)c2cc(-c3ccccc3)nc3c2cnn3C(C)C)c1`, the inhibition is 29.4% (active).

As for `COc1ccc(OCCNC(=O)c2ccccc2OCC(=O)Nc2ccc(NC(C)=O)cc2)cc1`, the inhibition was 16% (inactive).

For `COc1ccc(C2=CC(=O)OC3(CCCC3)O2)cc1`, the inhibition is 15% (inactive).

As to `CCCOc1ccc2oc(=O)c3c(c2c1)CCCN3C(=O)CN1CCN(c2ncccn2)CC1`, the inhibition is 6.16% (inactive).

On to `O=C(NC1CCCCC1)c1ccc([N+](=O)[O-])o1`, for which the inhibition is 24.6% (inactive).

Take `Nc1cccc2nc3ccccc3cc12`: the inhibition was 21.7% (inactive).

`Cc1c(NC(=O)c2ccc([N+](=O)[O-])o2)cccc1-c1nc2ncccc2o1`: the inhibition is 13.3% (inactive).

For the molecule `CCN(CC)S(=O)(=O)c1cc(NC(=O)CCCOc2ccc(C(C)=O)cc2)ccc1C`, the inhibition is 2.6% (inactive).

Take `Nc1ccc(C(=O)NN2C(=O)[C@H](Cl)C2c2ccc(Cl)cc2)cc1` (stereo not given in full): the inhibition was 8.81% (inactive).

In the case of `O=[N+]([O-])c1ccc(N2CCN(S(=O)(=O)c3ccccc3)CC2)cc1NCc1cccnc1`, the inhibition is 6.64% (inactive).

As to `Cc1c(C#N)c(O)n(CCO)c(=O)c1N=Nc1ccc2c(c1)COC2=O`, the inhibition is 17.9% (inactive).

Turning to `COc1cccc(C2c3cc4c(cc3OC(N3CCOCC3)C2C)OCO4)c1O` (stereo not given), the inhibition was 11.7% (inactive).

Turning to `CC(=O)N1CCN(c2ccc(NC(=O)c3cccc([N+](=O)[O-])c3)cc2)CC1`, the inhibition is -1.56% (inactive).

For `CCC(C)(C)n1nnnc1CN1CCC(O)(c2cccc(C(F)(F)F)c2)CC1`, the inhibition was 8.87% (inactive).

As to `Fc1ccc(Br)cc1SCCc1ccncc1`, the inhibition is 1.89% (inactive).

As to `CC(NC(=O)c1ccco1)C(c1cccs1)N1CCN(c2ccccc2F)CC1` (stereo not given), the inhibition was 3.57% (inactive).

In the case of `Cc1ccn2c(=O)nc(SCC(=O)Nc3ccc4c(c3)OCCO4)nc2c1`, the inhibition was -9.07% (inactive).

Regarding `Cn1c(=O)n(C)c2cc(NC(=O)CSc3nnc(-c4ccccc4O)n3-c3ccccc3)ccc21`, the inhibition is 30.1% (active).

Turning to `Cc1ccc(NC(=O)COC(=O)C(NS(=O)(=O)c2ccc(Cl)cc2)C(C)O)c(Br)c1` (stereo not given), the inhibition is 3.18% (inactive).

As for `Cc1ccc(OCc2nnc(SCC(=O)Nc3ccc4c(c3)OCCO4)n2Cc2ccco2)cc1`, the inhibition is 6.71% (inactive).

In a further assay the target is Nuclear receptor subfamily 5 group A member 2 (Homo sapiens) (UniProt O00482). The assay can be described thus: NR5A2 activity suppression in reporter cells – cell-based, luminescence, confirmation (AID 651613).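 Further: HEK293T cells co-transfected with LRH-1 and StAR promoter luciferase reporter; 0% = vehicle wells and 100% = parental cells lacking receptor.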 Particulars: cell-based LRH-1 luciferase reporter, inverse agonism; at 3.6 µM; active compounds read high. On the technique in general: A reporter such as luciferase makes a cellular process visible.
Sequence of Nuclear receptor subfamily 5 group A member 2 (Homo sapiens) (O00482 whole entry, looked up): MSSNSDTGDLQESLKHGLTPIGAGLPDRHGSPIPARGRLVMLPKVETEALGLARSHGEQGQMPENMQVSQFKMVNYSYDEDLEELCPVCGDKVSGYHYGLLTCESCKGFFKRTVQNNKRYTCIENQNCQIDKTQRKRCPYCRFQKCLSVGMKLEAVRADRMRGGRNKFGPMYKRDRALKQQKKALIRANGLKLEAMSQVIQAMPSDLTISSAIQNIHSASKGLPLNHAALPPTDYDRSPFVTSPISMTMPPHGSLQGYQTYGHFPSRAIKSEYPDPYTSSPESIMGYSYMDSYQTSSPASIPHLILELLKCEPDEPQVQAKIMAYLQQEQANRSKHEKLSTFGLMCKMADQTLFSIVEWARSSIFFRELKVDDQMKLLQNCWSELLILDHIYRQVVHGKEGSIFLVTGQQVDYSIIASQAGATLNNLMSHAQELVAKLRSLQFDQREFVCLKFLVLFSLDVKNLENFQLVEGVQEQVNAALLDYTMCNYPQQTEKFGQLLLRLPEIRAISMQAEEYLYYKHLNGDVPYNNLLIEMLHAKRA
In the case of `Cc1ccc(Sc2ccc(NC(=O)CCl)cc2)cc1C`, the inhibition is 52.6% (active).

For the molecule `O=C(c1ccccc1Br)N1CCN(c2ccc([N+](=O)[O-])c(N3CCOCC3)c2)CC1`, the inhibition was 42% (active).

In the case of `CCc1cc(=O)oc2cc3occ(-c4ccc(OC)c(F)c4)c3cc12`, the inhibition is 75% (active).

On to `O=C(C(Cl)c1ccccc1)N1CCOCC1` (stereo not given), for which the inhibition was 56.5% (active).

For `Cc1ccc(NC(=O)CSc2nnc(CCCCCNC(=O)OC(C)(C)C)o2)c(C)c1`, the inhibition is 47.9% (active).

For `O=C(Nc1ccc(N2CCN(C(=O)c3ccco3)CC2)cc1)c1ccc2c(c1)OCO2`, the inhibition was 48.3% (active).

On to `Cc1ccc(C(=O)N/N=C\c2ccc([N+](=O)[O-])o2)cn1`, for which the inhibition was 59% (active).

Turning to `C=CC[n+]1c(-c2ccc(Cl)cc2Cl)csc1Nc1c(C)n(C)n(-c2ccccc2)c1=O`, the inhibition was 58.7% (active).

For the molecule `Cc1cc(NCCCCCCCNc2cc(C)nc3cc([N+](=O)[O-])ccc23)c2ccc([N+](=O)[O-])cc2n1`, the inhibition was 26.2% (inactive).

Regarding `C#Cc1cc(N2CCN(C(=O)c3ccoc3)CC2)n2nc(-c3cccc(Cl)c3)cc2n1`, the inhibition is 55.6% (active).

For `CC(=O)N1CCN(c2cc(N3CCCC3)c(F)cc2[N+](=O)[O-])CC1`, the inhibition is 57.4% (active).

Turning to `COc1ccc(C2=CC(=O)CC(C)(C)C2)cc1OC`, the inhibition was 59.1% (active).

With `Cc1ccc(NNC(N)=S)cc1Cl`, the inhibition was 53.4% (active).

In the case of `O=C(N/N=C/c1c[nH]c2ccccc12)c1[nH]c2ccc(Br)cc2c1-c1ccccc1`, the inhibition was 38% (inactive).

On to `CSCc1c(C(=O)Nc2ccccc2N2CCOCC2)oc2ccccc12`, for which the inhibition was 65.9% (active).

As for `O=C(NCCCc1ccccc1)c1cc([N+](=O)[O-])ccc1Cl`, the inhibition is 71% (active).

As for `CCNc1nc(-c2sc(NC(=O)C(C)(C)C)nc2C)c(-n2cc(-c3ccccc3)nn2)s1`, the inhibition was 27.6% (inactive).

Take `COc1cc2c(OC(C)=O)c3c(c(-c4ccc5c(c4)OCO5)c2cc1OC)C(=O)OC3`: the inhibition was 35.4% (inactive).

With `CC1(C)CC2CC(C)(CN2S(=O)(=O)c2ccc(C(=O)Nc3cccc(S(=O)(=O)N4CCOCC4)c3)cc2)C1` (stereo not given), the inhibition was 59% (active).

Regarding `CCOCC(=O)Nc1ccc([N+](=O)[O-])cc1C`, the inhibition is 59.1% (active).

Turning to `CNC(=O)c1cccc(NC(=O)c2cc(-c3ccccc3)nc3c2cnn3C(C)C)c1`, the inhibition is 51.7% (active).

For `COc1ccc(OCCNC(=O)c2ccccc2OCC(=O)Nc2ccc(NC(C)=O)cc2)cc1`, the inhibition is 49.8% (active).

Turning to `COc1ccc(C2=CC(=O)OC3(CCCC3)O2)cc1`, the inhibition was 60.5% (active).

On to `CCCOc1ccc2oc(=O)c3c(c2c1)CCCN3C(=O)CN1CCN(c2ncccn2)CC1`, for which the inhibition was 53.4% (active).

`O=C(NC1CCCCC1)c1ccc([N+](=O)[O-])o1`: the inhibition is 54.9% (active).

For the molecule `Nc1cccc2nc3ccccc3cc12`, the inhibition is 104% (active).

Regarding `Cc1c(NC(=O)c2ccc([N+](=O)[O-])o2)cccc1-c1nc2ncccc2o1`, the inhibition was 66.2% (active).

`CCN(CC)S(=O)(=O)c1cc(NC(=O)CCCOc2ccc(C(C)=O)cc2)ccc1C`: the inhibition is 42.6% (active).

Take `Nc1ccc(C(=O)NN2C(=O)[C@H](Cl)C2c2ccc(Cl)cc2)cc1` (stereo not given in full): the inhibition is 43.1% (active).

For the molecule `O=[N+]([O-])c1ccc(N2CCN(S(=O)(=O)c3ccccc3)CC2)cc1NCc1cccnc1`, the inhibition was 61% (active).

In the case of `Cc1c(C#N)c(O)n(CCO)c(=O)c1N=Nc1ccc2c(c1)COC2=O`, the inhibition is 39.5% (inactive).

On to `COc1cccc(C2c3cc4c(cc3OC(N3CCOCC3)C2C)OCO4)c1O` (stereo not given), for which the inhibition is 51.8% (active).

For `CC(=O)N1CCN(c2ccc(NC(=O)c3cccc([N+](=O)[O-])c3)cc2)CC1`, the inhibition was 53.6% (active).

With `CCC(C)(C)n1nnnc1CN1CCC(O)(c2cccc(C(F)(F)F)c2)CC1`, the inhibition is 41.6% (active).

With `Fc1ccc(Br)cc1SCCc1ccncc1`, the inhibition is 45.7% (active).

On to `CC(NC(=O)c1ccco1)C(c1cccs1)N1CCN(c2ccccc2F)CC1` (stereo not given), for which the inhibition is 49.3% (active).

Consider `Cc1ccn2c(=O)nc(SCC(=O)Nc3ccc4c(c3)OCCO4)nc2c1`, for which the inhibition is 49.3% (active).

Regarding `Cn1c(=O)n(C)c2cc(NC(=O)CSc3nnc(-c4ccccc4O)n3-c3ccccc3)ccc21`, the inhibition was 58.8% (active).

In the case of `Cc1ccc(NC(=O)COC(=O)C(NS(=O)(=O)c2ccc(Cl)cc2)C(C)O)c(Br)c1` (stereo not given), the inhibition is 55.3% (active).

For the molecule `Cc1ccc(OCc2nnc(SCC(=O)Nc3ccc4c(c3)OCCO4)n2Cc2ccco2)cc1`, the inhibition was 45.5% (active).
